# Screens: PubChem, several laboratories
# Rows were chosen to be rich in hits. Some 2% of all compounds tested hit in one or more screens of this group.
# Mcl1 Bid PPI: Mcl-1/Bid interaction inhibition. TR-FRET Mcl-1/Bid-Dy647 peptide binding, 1536-well. inhibition, % at 21.7 µM. 220,000 tested, 0.97% active;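 active = compounds that cut the binding signal by more than half at the single screening dose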;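 also: His-tagged Mcl-1 with europium anti-His antibody binding Bid BH3 peptide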
# Target sequence (Q07820 whole entry, looked up): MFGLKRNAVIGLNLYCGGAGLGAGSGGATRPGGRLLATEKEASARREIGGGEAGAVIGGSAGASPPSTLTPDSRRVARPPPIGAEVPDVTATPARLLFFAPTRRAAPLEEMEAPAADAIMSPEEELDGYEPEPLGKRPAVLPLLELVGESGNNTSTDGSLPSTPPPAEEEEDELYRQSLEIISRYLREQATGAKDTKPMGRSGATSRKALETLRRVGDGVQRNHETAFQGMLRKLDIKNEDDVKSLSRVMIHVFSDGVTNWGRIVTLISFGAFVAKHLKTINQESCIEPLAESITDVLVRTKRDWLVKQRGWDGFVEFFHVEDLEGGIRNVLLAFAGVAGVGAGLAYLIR
# Mcl1-Noxa inh: Mcl-1/Noxa interaction inhibition; Q07820; TR-FRET Mcl-1/Noxa peptide binding, 2 h; inhibition, % at 21.7 µM; 220,000 tested, 1.5% active; AID 1022;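 active = compounds that cut the protein-peptide binding signal by more than 50% relative to plate controls in a single-dose test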;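 also: His-tagged Mcl-1 with rhodamine Noxa BH3 peptide and terbium anti-His antibody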
# Mcl-1 Bim block: human Bim-Mcl-1 interaction inhibition. Bead-based flow cytometry, Bim peptide-Mcl-1 binding. Q07820. 190,000 tested, 0.1% active. inhibition, % at 10 µM. AID 1009; in the data active = inhibition above about 40%
# MCL1-BIM inh: inhibitors of human MCL1 binding to BIM-BH3 peptide. Q07820. GST-MCL1 / FITC-Bim-BH3 fluorescence polarization. inhibition, % at 10.9 µM. 320,000 tested, 0.68% active. AID 2057;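 active = inhibition above the mean inhibition of all tested compounds plus 3 SD, set per campaign, cut at about 40% in these data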;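 also: higher means more loss of mP so more displacement of Bim peptide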
# A number is an active result; - = inactive; . = no result given.
SMILES,Mcl1 Bid PPI,Mcl1-Noxa inh,Mcl-1 Bim block,MCL1-BIM inh
CCOC(=O)C(Cc1ccccc1)C(=O)Nc1ccc(N(CC)CC)cc1 (stereo unspecified),-,59.8,-,-
Cc1cc(C)cc(NS(=O)(=O)c2c(C(=O)N3CCOCC3)c(C)n(C)c2C)c1,.,.,.,-
COc1cc(/C=C2/NC(=O)N(c3cccc(Cl)c3)C2=O)ccc1O,-,59,-,-
NC(=O)CSc1ccc(S(=O)(=O)N2CCOCC2)cn1,.,.,.,42.7
COC(=O)c1ccc([C@@H]2C[C@H]3CN(Cc4cccnc4)C(=O)[C@]34CCCN24)cc1,-,-,-,-
O=S(=O)(NCc1ccc(F)cc1)c1ccc(Br)cc1Br,.,.,.,-
O=C(Nc1ccc(N2CCOCC2)cc1N1CCOCC1)c1cccc([N+](=O)[O-])c1,.,.,.,-
CCCOc1ccc(-c2nnc(N)s2)cc1,-,61.7,-,-
Cc1ccc(C(C)C)c(OCCNCCc2ccccc2)c1,.,.,.,-
COc1cc(CNCc2ccncc2)cc(Br)c1OCc1ccccc1F,55.1,-,-,-
N=C1C(c2nc3ccccc3c(=O)[nH]2)=C(O)CN1c1ccccc1,-,-,-,.
COc1ccc2cc(C3(C)NC(=O)N(CC(=O)NCCC4=CCCCC4)C3=O)ccc2c1 (stereo unspecified),-,-,-,-
COc1cc(C(=O)Nc2ccc(N(C)C)cc2)c([N+](=O)[O-])cc1OC,-,69,-,-
CCN1CCN(C(=S)Nc2cc(S(=O)(=O)N(CC)CC)ccc2C)CC1,-,-,-,-
S=c1[nH]nc(-c2cccs2)n1/N=C/c1c(Cl)cccc1Cl,-,56,-,-
CCCCC1=CC2=CC(=O)C(C)(O)C(=O)C2=CO1 (stereo unspecified),.,.,.,-
NS(=O)(=O)c1ccc(Nc2nc3ccccc3nc2NS(=O)(=O)c2cccc([N+](=O)[O-])c2)cc1,-,-,-,-
COc1ccc(C(=O)NNC(=O)CN2CCC(n3nnc4cc(C(F)(F)F)ccc43)CC2)cc1,-,52,-,-
O=C(O)c1cccc(-n2cccc2/C=C2/NC(=O)N(c3ccc(Cl)cc3)C2=O)c1,98,113,-,.
COc1ccc(C(=O)O)cc1NC(=S)NC(=O)c1ccc(-c2ccc(Cl)cc2)o1,-,74.6,-,.
O=C(COC(=O)CCNS(=O)(=O)c1ccc2c(c1)OCCO2)NC1CCCc2ccccc21 (stereo unspecified),75.6,-,-,-
O=C(O)CC(C(=O)O)N1C(=O)/C(=C/c2ccc(-c3nc4ccccc4s3)o2)SC1=S (stereo unspecified),-,-,-,-
O=C(CN1C(=O)CSCC1=O)Nc1ccc2c(c1)OCO2,-,53,-,-
CC(=O)c1ccc(NC(=O)CSc2ccsc2[N+](=O)[O-])cc1,-,86.9,-,.
NC(=O)c1nn(CC(=O)Nc2ccc3c(c2)OCO3)cc1[N+](=O)[O-],-,74,-,-
SMILES,Mcl1 Bid PPI,Mcl1-Noxa inh,Mcl-1 Bim block,MCL1-BIM inh
COc1cc(/C=N/Nc2nc3ccccc3[nH]2)ccc1O,-,-,-,-
Cc1ccc(S(=O)(=O)N(C)/N=C2/C(=O)N(CC(=O)O)c3ccccc32)cc1,.,.,.,-
CC(C)C(=O)Nc1ccc(Cl)cc1-c1nc2ccccc2[nH]c1=O,.,.,.,-
O=C1c2sc3nc4ccccc4n3c2C(=O)N1c1ccccc1Cl,-,61.5,-,-
Cc1cc(C)c2nc(NNC(=O)c3cc(=O)c4ccccc4o3)sc2c1,-,64.8,-,-
O=C(Nc1cccc(N2CCCC2)c1)c1cccs1,-,51,-,-
COc1cc(C#CC#CCN2CCCCC2)ccc1O,-,51,-,-
CC(C)=CCc1cc(-c2oc3cc(O)cc(O)c3c(=O)c2O)ccc1O,.,.,.,-
Cc1ccc(C(=O)Nc2ccc3c(c2)C(=O)N(C)C3=O)c(C)c1,.,.,.,-
O=C(O)c1cccc(NC2=C(Cl)C(=O)c3ccccc3C2=O)c1,-,86.6,-,.
Cc1ccc(CNC(=O)CN2C(=O)COc3ccc(S(=O)(=O)N4CCCCC4)cc32)o1,.,.,.,-
COc1ccc(CC(=O)n2[nH]c(=O)ccc2=O)cc1OC,-,75.2,.,-
O=C(Nc1ccncc1)C1CCN(S(=O)(=O)c2cccc(C(F)(F)F)c2)CC1,.,.,.,-
COc1ccc(N2CCC(CNC(=S)Nc3cccc(C)c3)C2)cc1 (stereo unspecified),-,73,-,-
COc1ccc(CCNC(=O)CC(Cc2ccc(C)cc2)C(=O)O)cc1OC (stereo unspecified),.,.,.,-
COc1cc(C)c(S(=O)(=O)NOCc2ccccc2)c(C)c1C,.,.,.,-
Cc1ccccc1OCCCC(=O)Nc1ccc(N2CCOCC2)cc1,-,51,-,-
Cc1ccc(OCCC(=O)OC(C)C(=O)Nc2c(C)n(C)n(-c3ccccc3)c2=O)cc1 (stereo unspecified),.,.,.,-
CCC(=O)Nc1ccc2ccccc2c1,-,-,-,-
COc1cc(C=O)cc(OC)c1OS(=O)(=O)c1ccc(NC(C)=O)cc1,-,52,-,-
COc1cc2c(cc1OC)-c1cc(NC3CCCCCCC3)nc(=O)n1CC2,100,-,-,-
Cc1cccc(C(=O)N[C@H](C(=O)OCc2cc(=O)n3c(n2)sc2ccccc23)C(C)C)c1,-,69,-,-
Cc1ccc(CNC(=O)CSc2ccsc2[N+](=O)[O-])cc1,-,-,-,-
C=C(C)C(=O)Nc1cccc(C2=NOC3(C2)C[C@@H](C(N)=O)N(C(=O)C2(C)CC2)C3)c1 (stereo partly specified),-,60.5,.,-
CC1CCN(C(=O)C2CCC(=O)N(Cc3ccc(Cl)cc3)C2)CC1 (stereo unspecified),.,.,.,-
Cc1ccc(Nc2nnc(SC/C(O)=C(\C#N)c3nc4ccccc4[nH]3)s2)c(C)c1,-,70,-,-
O=C(NNC(=O)c1ccc(O)cc1O)c1ccc(Cl)cc1,56.1,-,-,-
